Source: PubChem BioAssay AID1347426 (Functional Genomics Laboratory (NCATS/FGL), 2020)
Hit rate of the full screen: of about 31,000 sequences, about 1,400 (4.5%) were called active. Shown is part of a subset that was picked to be rich in actives. A number with no mark means an inactive call.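 The calls were made as follows: active = median seed-adjusted z-score above 1 or below -1; inactive = the rest.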

Test: Novel Modifiers of Survival Motor Neuron (SMN) Protein: Gene Identification via Genome-wide siRNA Screen
Conditions: HEK293T SMN2-luciferase reporter, siRNA knockdown, 72 h; actives lie on both sides
How it was run: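 Each of three siRNAs per gene is reverse-transfected (1 pmol) into reporter HEK293T cells whose luciferase output tracks SMN protein level. After 72 h culture, ONE-Glo luminescence is control-normalized, log10-transformed and MAD-standardized; Common Seed Analysis deprioritizes seed-driven hits.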
In the case of GGAAUACAUCAGAAUGGUATT against ITCH, the median seed-adjusted z-score is reported as 0.199. CUCACCUACUGGAACCUGATT against ZBED4 gave a median seed-adjusted z-score of -0.553. In the case of GAGUCUGAAGGAUACUAUUTT against PGAM1, the median seed-adjusted z-score is reported as -0.234. For GCAGAACAACGAGCACAGATT against CTSW, the median seed-adjusted z-score was -0.342. For GGCGCACGCUUUUCUCUAATT against ACTR1A, the median seed-adjusted z-score was 1.28 (active). With GAGUGAUAUGGAUAGUGAATT against TTC18 the median seed-adjusted z-score was -1.15 (active). Sequence AGCUGACCGAGUUCCUGCATT against GAL3ST1 has a median seed-adjusted z-score of 0.263. Sequence GGAGUUACUCCAUUAACUATT against JARID1C has a median seed-adjusted z-score of 0.372. In the case of GAGAGACUCAAGAACGUGATT against ARCN1, the median seed-adjusted z-score is reported as -1.25 (active). CCCAGUCUGUGAAACCGAATT against JMJD3 showed a median seed-adjusted z-score of 0.871. With GCUUUGGAAGGGUUUGAUATT against DCT the median seed-adjusted z-score was -0.184. For GGCUUUUACCCGCAUGUCATT against ZNF460, the median seed-adjusted z-score was -0.302. In the case of GGCUUUUAGAGUACGACAATT against ZFP30, the median seed-adjusted z-score is reported as 0.211. GACCUAUCCUUGCACCAGATT against ECT2 gave a median seed-adjusted z-score of 0.04. Sequence GCUAGUCUUCUGGAAGUUATT against SRPRB has a median seed-adjusted z-score of 0.000693. UCACAGAGCCUAUUAUUUUTT against PRKY gave a median seed-adjusted z-score of 0.168. With GCAGAUAUCUGAUAGCCCUTT against PPA2 the median seed-adjusted z-score was -0.497. With GGACAAGUAGCAAAGCGAATT against SLC7A14 the median seed-adjusted z-score was 0.132. For CAAGCAUGGUCUUUCUACUTT against TUBB2A, the median seed-adjusted z-score was 1.03 (active). In the case of CAACAACUGCUACCAAGAUTT against SLC6A4, the median seed-adjusted z-score is reported as 1.43 (active). In the case of AGCUUGAAAUCUCAUGGAATT against SPINK5L2, the median seed-adjusted z-score is reported as 0.482. For GGUAAAGAAUUCUCCGGAATT against FUS, the median seed-adjusted z-score was 0.92. UCUACGCAGUGGUCACCAATT against BLK showed a median seed-adjusted z-score of -0.274. Sequence GCAUGAUGGUAUUGAGCUUTT against MS4A6A has a median seed-adjusted z-score of 0.174. For CAGCUAUACAGGAAUUAUUTT against SLC25A16, the median seed-adjusted z-score was 0.0479. CCAUUGUCACGGGCUUGUATT against ENPP3 showed a median seed-adjusted z-score of 0.66. In the case of CCAAGCCUCUUUCCUACAATT against GPR52, the median seed-adjusted z-score is reported as -1.17 (active). CCGCCUUUCAAGAACGUAATT against IARS showed a median seed-adjusted z-score of -0.198. GGGUCCUGUUCAUAAAGGATT against KCTD10 gave a median seed-adjusted z-score of -0.506. For CAAUCGUCAUAAUGUCUAUTT against A2M, the median seed-adjusted z-score was -1.96 (active). For CUAUGUCGUUGAAAACCAUTT against KCNE1, the median seed-adjusted z-score was -0.347. GCAUCUACCGGAUCCUGAUTT against DDX49 showed a median seed-adjusted z-score of 0.0816. In the case of GACCCGUACUUCAUGAAGATT against SF3A2, the median seed-adjusted z-score is reported as -1.7 (active). With CCUCGAUUGUCUUCCGGAATT against UBA7 the median seed-adjusted z-score was 2.41 (active). With GCUCCACACUGAUGAAUCATT against ZNF250 the median seed-adjusted z-score was -0.00985. For CGAUUGCCCAUCAUCCUGATT against HAO2, the median seed-adjusted z-score was 0.039. With GCCUACAAGCAGAUUCAAATT against PTRH2 the median seed-adjusted z-score was 0.0467. For CAUAUGAUCCAGACAAGAATT against ZNF425, the median seed-adjusted z-score was 0.0841. With GCAGCUUCACCUAUCCGAUTT against KLF4 the median seed-adjusted z-score was 0.883. CAAUAGCUGAAAUAAUAGATT against KPNA3 showed a median seed-adjusted z-score of 0.383. For GGAUCUGACAGACAAUGAUTT against ABCC3, the median seed-adjusted z-score was -0.549. For GGAAUUAUUACAAGGUAAATT against EIF3E, the median seed-adjusted z-score was 0.549. In the case of CCGGGUUAAUUACCACCUUTT against MTHFR, the median seed-adjusted z-score is reported as 0. In the case of GCAUUAGAAACUUACAAGATT against TROVE2, the median seed-adjusted z-score is reported as 0.399. GGUUGGAUGCUAUAUACCATT against ROS1 showed a median seed-adjusted z-score of -0.0561. For CUGCUCACCCUUUACAUCATT against KIF12, the median seed-adjusted z-score was 0.0971. Work on CAUUCGCAAAGGUAUCAUUTT against SLC20A2 yielded a median seed-adjusted z-score of -0.0546. In the case of GGGUUACCCUGGUCAUUAATT against ZNHIT2, the median seed-adjusted z-score is reported as -0.339. Work on CGUGGAAGAUUUUCACAGATT against ZNF174 yielded a median seed-adjusted z-score of 0.035. AGAUGAUCGCUGAGUUCAATT against TNNC2 gave a median seed-adjusted z-score of -0.773. Sequence CACUUAUACUAAGCACCAATT against CCNB1 has a median seed-adjusted z-score of 0.163. GUAACUUCCUAUUCACCAATT against EPAS1 showed a median seed-adjusted z-score of -0.166. For GGUGGGUGGUAAGAGGGAATT against AQP2, the median seed-adjusted z-score was -0.433. CGUGUCCUGUCUGAACCAATT against ESCO2 showed a median seed-adjusted z-score of 0.
